# Data as given in PubChem BioAssay (EPA / NIEHS).
# Where “and” joins values, the source holds several entries; their conditions need not be identical. Identical values can stand only once. Records with an inconclusive call do not appear. Calls of active or inactive are those of the source. Rule for the calls, unless noted: active = hit-call score of the fitted dose curve at least 0.9, where 1 is the maximum; inconclusive = response in the unintended direction; inactive = score below 0.9.
# Legend:
# [1] = target: Cellular tumor antigen p53 (Homo sapiens) (UniProt P04637); assay: TOX21_p53_BLA_p2_ratio: Tox21 HCT-116 p53 Agonism Beta-lactamase Assay, Ratio, Phase 2 (AID 2283592)
# Sequence of Cellular tumor antigen p53 (Homo sapiens) (P04637 whole entry, looked up): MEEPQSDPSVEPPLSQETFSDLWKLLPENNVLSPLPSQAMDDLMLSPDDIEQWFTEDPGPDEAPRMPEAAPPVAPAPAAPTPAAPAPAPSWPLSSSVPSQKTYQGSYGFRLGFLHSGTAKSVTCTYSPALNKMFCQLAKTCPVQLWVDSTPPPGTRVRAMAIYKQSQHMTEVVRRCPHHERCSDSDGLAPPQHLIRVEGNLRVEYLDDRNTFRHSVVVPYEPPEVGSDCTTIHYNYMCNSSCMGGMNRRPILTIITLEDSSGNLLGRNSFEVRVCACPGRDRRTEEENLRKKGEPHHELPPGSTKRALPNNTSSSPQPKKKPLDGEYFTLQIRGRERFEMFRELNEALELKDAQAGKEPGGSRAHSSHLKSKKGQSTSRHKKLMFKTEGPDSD
# Outline: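 HCT-116 cells with p53-responsive beta-lactamase reporter, 4000 cells/well, preincubated 5 h, then compound in DMSO (217-fold dilution) for 16 h at 37C. CCF4-AM substrate 2 h at room temperature; 460/530 nm emission ratio fitted upward versus DMSO.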
# [2] = TOX21_p53_BLA_p4_viability: Viability Assessment in the Tox21 HCT-116 p53 Agonism Beta-lactamase Assay, Phase 4 (AID 2283597);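 note: hits lower the luminescence signal meaning cytotoxicity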
# Outline: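 HCT-116 p53-bla cells, 4000/well, dosed after 5 h attachment and incubated 16 h at 37 °C, 5% CO2. Viability from CellTiter-Glo ATP luminescence after 30 min at room temperature, taken after the beta-lactamase read; loss of signal indicates cytotoxicity.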
# [3] = TOX21_p53_BLA_p5_viability: Viability Assessment in the Tox21 HCT-116 p53 Agonism Beta-lactamase Assay, Phase 5 (AID 2283600)
# Outline: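 HCT-116 p53 beta-lactamase reporter cells, 4000/well, were exposed to compound (pin transfer, 217-fold dilution) for 16 hours at 37C. Cellular ATP was read by CellTiter-Glo luminescence after 30 min at room temperature.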
# [4] = target: Cellular tumor antigen p53 (Homo sapiens) (UniProt P04637); assay: TOX21_p53_BLA_p4_ratio: Tox21 HCT-116 p53 Agonism Beta-lactamase Assay, Ratio, Phase 4 (AID 2283601)
# Outline: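 Signal is the blue/green (460nm/530nm) ratio of cleaved versus uncleaved CCF4-AM substrate, read after 2 h substrate loading. Cells were HCT116 carrying the p53-responsive beta-lactamase reporter, dosed 16 h at 37C, 5% CO2; CellTiter-Glo measured in parallel.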
# [5] = target: Cellular tumor antigen p53 (Homo sapiens) (UniProt P04637); assay: TOX21_p53_BLA_p5_ratio: Tox21 HCT-116 p53 Agonism Beta-lactamase Assay, Ratio, Phase 5 (AID 2283599)
# Outline: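 Beta-lactamase reporter ratio (blue 460 nm over green 530 nm, 405 nm excitation) after 2 h CCF4-AM loading, in HCT-116 cells exposed 16 h at 37 C to compounds pinned at 217-fold dilution. Increases relative to DMSO baseline scored.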
# [6] = CCTE_Harrill_HTTr_Viability_MCF7: CCTE's 6-hour Cell Viability Assessment for the High-Throughput Transcriptomics (HTTr) Platform, in MCF-7 cells cultured in DMEM + 10% fetal bovine serum, Harrill Lab (AID 2284010; active = hit-call score of the fitted dose curve at least 0.9, where 1 is the maximum; inactive = score below 0.9)
# Outline: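 MCF-7 cells in DMEM + 10% FBS, 384-well, exposed 6 h to an eight-point dilution series. Membrane integrity scored by high-content imaging of propidium iodide exclusion; bidirectional fit versus DMSO.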
# [7] = CCTE_Harrill_HTTr_Apoptosis_MCF7: CCTE's 6-hour Apoptosis Assessment for the High-Throughput Transcriptomics (HTTr) Platform, in MCF-7 cells cultured in DMEM + 10% fetal bovine serum, Harrill Lab (AID 2284011; active = hit-call score of the fitted dose curve at least 0.9, where 1 is the maximum; inactive = score below 0.9)
# Outline: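 MCF-7 cells in DMEM + 10% FBS exposed 6 h to chemicals over an eight-point dilution series. Caspase-3/7 activation imaged by high-content CellEvent Green staining; fitted bidirectionally versus DMSO.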
# [8] = target: Cellular tumor antigen p53 (Homo sapiens) (UniProt P04637); assay: TOX21_p53_BLA_p3_ratio: Tox21 HCT-116 p53 Agonism Beta-lactamase Assay, Ratio, Phase 3 (AID 2283596)
# Outline: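 HCT116 p53-bla cells (4000/well) given compound in DMSO (217-fold dilution) after 5 h, incubated 16 h at 37C. CCF4-AM substrate 2 h at room temperature; 460/530 nm emission ratio, gain fitted against DMSO.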
# [9] = target: Thyroid hormone receptor alpha (Rattus norvegicus) + Thyroid hormone receptor beta (Rattus norvegicus) (UniProt P18113+P63059); assay: TOX21_TR_LUC_GH3_Antagonist_Followup: Tox21 GH3 Thyroid Hormone Receptor Antagonism Luciferase Follow-Up Assay (AID 2283942)
# Outline: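 Confirmatory qHTS, antagonist mode: T3 (1.0 nM final) + test cpd, 15 conc, 92 uM–5nM final, GH3 rat pituitary line, 24 h, 37C. Luc reporter, RLU vs DMSO.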
# THRB (gene 7068) = THRB (gene 7068) (UniProt P10828); assay: TOX21_TRB_BLA_Antagonist_Followup_ratio: Tox21 Thyroid Hormone Receptor beta Antagonism Beta-lactamase (BLA) Follow-Up Assay, Ratio (AID 2283958)
# Sequence of THRB (gene 7068) (P10828 whole entry, looked up, the tested form may be a part): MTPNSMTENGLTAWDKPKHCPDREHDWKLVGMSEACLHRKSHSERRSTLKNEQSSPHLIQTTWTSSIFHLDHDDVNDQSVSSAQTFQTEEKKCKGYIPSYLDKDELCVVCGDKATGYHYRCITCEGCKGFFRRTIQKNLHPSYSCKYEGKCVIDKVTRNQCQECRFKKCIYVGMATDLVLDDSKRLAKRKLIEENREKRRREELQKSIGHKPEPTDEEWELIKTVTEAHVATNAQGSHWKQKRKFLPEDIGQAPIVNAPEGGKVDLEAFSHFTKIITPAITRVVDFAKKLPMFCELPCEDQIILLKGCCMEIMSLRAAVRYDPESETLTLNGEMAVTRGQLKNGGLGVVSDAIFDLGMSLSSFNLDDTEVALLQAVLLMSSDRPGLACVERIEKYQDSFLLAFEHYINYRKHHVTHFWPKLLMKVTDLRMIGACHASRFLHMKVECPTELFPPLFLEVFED
# Outline: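 HEK293T cells with a GAL4-TRb LBD fusion and UAS-bla reporter, 3,000 cells/well in phenol red-free DMEM with 2% charcoal-stripped FBS. Exposed 18 h at 37C to 11 concentrations in triplicate; CCF4 460:530 nm ratio after 2 h, DMSO-referenced.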
# [10] = target: Retinoic acid receptor RXR-alpha (Homo sapiens) (UniProt P19793); assay: TOX21_TR_RXR_BLA_Antagonist_Followup_ratio: Tox21 Thyroid Hormone Receptor beta Retinoid X Receptor alpha (RXRa) Antagonism Beta-lactamase (BLA) Follow-Up Assay, Ratio (AID 2283972)
# Sequence of Retinoic acid receptor RXR-alpha (Homo sapiens) (P19793 whole entry, looked up): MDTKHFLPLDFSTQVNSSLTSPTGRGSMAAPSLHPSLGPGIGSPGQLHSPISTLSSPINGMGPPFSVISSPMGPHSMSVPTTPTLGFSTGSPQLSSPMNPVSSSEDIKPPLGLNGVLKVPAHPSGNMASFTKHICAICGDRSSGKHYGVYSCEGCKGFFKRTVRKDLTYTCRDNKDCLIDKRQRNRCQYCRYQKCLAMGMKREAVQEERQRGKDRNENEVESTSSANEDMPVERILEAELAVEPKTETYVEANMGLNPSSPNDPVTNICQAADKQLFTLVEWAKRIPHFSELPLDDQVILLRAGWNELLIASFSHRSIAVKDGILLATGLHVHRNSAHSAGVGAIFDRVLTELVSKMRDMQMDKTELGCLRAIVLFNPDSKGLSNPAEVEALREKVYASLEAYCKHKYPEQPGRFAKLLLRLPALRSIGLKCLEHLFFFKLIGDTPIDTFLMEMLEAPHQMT
# Outline: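 RXRa-UAS-bla HEK293T cells, 2,500/well in phenol red-free DMEM with 2% charcoal-stripped FBS, 5 h attachment, then compounds (11 concentrations, triplicate) for 16 h at 37C; FRET-B/GCCF4-AM substrate 2 h RT; 460:530 nm ratio, loss of signal vs DMSO.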
# [11] = TOX21_TR_RXR_BLA_Antagonist_Followup_viability: Viability Assessment in the Tox21 Thyroid Hormone Receptor beta Retinoid X Receptor alpha (RXRa) Antagonism Beta-lactamase (BLA) Follow-Up Assay (AID 2283979)
# Outline: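 Follow-up compounds (11 concentrations, triplicate) were incubated 16 h at 37C/5% CO2 with HEK293T RXRa-bla cells seeded at 2,500/well in charcoal-stripped-serum medium. ATP content by CellTiter-Glo luminescence gave viability; curves fitted in both directions against DMSO.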
# [12] = TOX21_p53_BLA_p3_viability: Viability Assessment in the Tox21 HCT-116 p53 Agonism Beta-lactamase Assay, Phase 3 (AID 2283593);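 note: cells exposed to compound for 16 h before reading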
# Outline: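 Cellular ATP was quantified by CellTiter-Glo luminescence, read after 30 min at room temperature. Beforehand, HCT116 cells (4000/well) received compound 5 h post-seeding, 217-fold diluted from DMSO, then incubated 16 h at 37C.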
compound,measurement,setting,value
O=C1CN(O)C(c2ccccc2)=c2cc(Cl)ccc2=N1,outcome,[1],inactive
same,outcome,[2],inactive
same,outcome,[3],inactive
same,outcome,[4],inactive
OC(Cn1cncn1)(c1ccc(F)cc1)c1ccccc1F (centres undefined),outcome,[1],inactive
same,outcome,[2],inactive
same,outcome,[5],inactive
same,outcome,[6],inactive
same,outcome,[7],inactive
C[N+]1(CCF)[C@@H]2CC[C@H]1CC(OC(=O)C(O)(c1ccccc1)c1ccccc1)C2 (some centres undefined),outcome,[1],inactive
same,outcome,[2],inactive
NC(=O)C(Cl)Cl,outcome,[1],inactive
same,outcome,[2],inactive
same,outcome,[5],inactive
same,outcome,[4],inactive
CCCCCCBr,outcome,[1],inactive
same,outcome,[8],inactive
same,outcome,[4],inactive
CNC(=O)OCC[N+](C)(C)C,outcome,[1],inactive
same,outcome,[2],inactive
same,outcome,[3],inactive
same,outcome,[4],inactive
COc1ccccc1N1CCNCC1,outcome,[1],inactive
same,outcome,[5],inactive
same,outcome,[3],inactive
same,outcome,[4],inactive
N#CCCC#N,outcome,[1],inactive
same,outcome,[2],inactive
same,outcome,[5],inactive
same,outcome,[3],inactive
NNC(=O)c1cccnc1,outcome,[1],inactive
same,outcome,[2],inactive
same,outcome,[5],inactive
same,outcome,[4],inactive
c1csc(C2(N3CCCCC3)CCCCC2)c1,outcome,[1],inactive
same,outcome,[8],inactive
same,outcome,[4],inactive
C=CCN1C[C@H](C)N([C@H](c2ccc(C(=O)N(CC)CC)cc2)c2cccc(OC)c2)C[C@H]1C,outcome,[1],inactive
same,outcome,[2],inactive
same,outcome,[5],inactive
same,outcome,[4],inactive
Oc1ccc2c3c1O[C@H]1[C@@H](O)C=C[C@H]4[C@@H](C2)NCC[C@@]341,outcome,[1],inactive
same,outcome,[2],inactive
same,outcome,[5],inactive
same,outcome,[4],inactive
CNC(=O)Oc1ccccc1C1OCCO1,outcome,[1],inactive
same,outcome,[5],inactive
same,outcome,[3],inactive
same,outcome,[4],inactive
CCC1C(C)=NN=C(c2ccc(OC)c(OC)c2)c2cc(OC)c(OC)cc21 (centres undefined),outcome,[1],inactive
same,outcome,[5],inactive
O=C1OC2(c3cc(Br)c(O)cc3Oc3c2cc(Br)c(O)[c]3[Hg])c2ccccc21 (centres undefined),outcome,[1],inactive
same,outcome,[2],inactive
same,outcome,[5],inactive
same,outcome,[4],inactive
same,outcome,[9],inactive
same,outcome,THRB (gene 7068),inactive
same,outcome,[10],inactive
same,outcome,[11],inactive
COc1cc(CC(C)N)cc(OC)c1OC (centres undefined),outcome,[1],inactive
same,outcome,[2],inactive
same,outcome,[5],inactive
same,outcome,[4],inactive
ClCC(Cl)(Cl)Cl,outcome,[1],inactive
same,outcome,[5],inactive
same,outcome,[3],inactive
Cc1ccc(N)cc1C,outcome,[1],inactive
same,outcome,[5],inactive
same,outcome,[4],inactive
CC[C@H]1C[C@@H]2C[C@H]3c4[nH]c5ccc(OC)cc5c4CCN(C2)[C@@H]13,outcome,[1],inactive
same,outcome,[8],inactive
same,outcome,[4],inactive
C[N+]1(C)[C@@H]2CC[C@H]1CC(OC(=O)c1c[nH]c3ccccc13)C2 (some centres undefined),outcome,[1],inactive
same,outcome,[2],inactive
same,outcome,[5],inactive
same,outcome,[3],inactive
same,outcome,[4],inactive
C#CC(C)(O)CC (centres undefined),outcome,[1],inactive
same,outcome,[2],inactive
same,outcome,[5],inactive
same,outcome,[3],inactive
same,outcome,[4],inactive
CNNC,outcome,[1],inactive
same,outcome,[2],inactive
same,outcome,[5],inactive
same,outcome,[3],inactive
CCCCCN(C)CCC(O)(P(=O)(O)O)P(=O)(O)O,outcome,[1],inactive
same,outcome,[2],inactive
same,outcome,[3],inactive
same,outcome,[4],inactive
CC(Cl)C(C)Cl (centres undefined),outcome,[1],inactive
same,outcome,[2],inactive
same,outcome,[5],inactive
CN1C(=O)CC(=O)N(c2ccccc2)c2cc(Cl)ccc21,outcome,[1],inactive
same,outcome,[2],inactive
same,outcome,[5],inactive
same,outcome,[3],inactive
same,outcome,[4],inactive
CN(C)CCc1ccc(O)cc1,outcome,[1],inactive
same,outcome,[5],inactive
same,outcome,[4],inactive
CCCC[N+]1(C)CCCC1,outcome,[1],inactive
same,outcome,[8],inactive
same,outcome,[4],inactive
c1cc2c(c(N3CCNCC3)c1)OCCO2,outcome,[1],inactive
same,outcome,[2],inactive
same,outcome,[5],inactive
Cc1ccc(-c2nc3ccc(C)cn3c2CC(=O)N(C)C)cc1,outcome,[1],inactive
same,outcome,[5],inactive
same,outcome,[3],inactive
same,outcome,[4],inactive
COP(=S)(OC)Oc1ccc(S(N)(=O)=O)cc1,outcome,[1],inactive
same,outcome,[2],inactive
same,outcome,[5],inactive
same,outcome,[3],inactive
same,outcome,[4],inactive
Cc1c(N)nc([C@H](CC(N)=O)NC[C@H](N)C(N)=O)nc1C(=O)N[C@H](C(=O)N[C@H](C)[C@@H](O)[C@H](C)C(=O)N[C@H](C(=O)NCCc1nc(-c2nc(C(=O)NCCC[S+](C)C)cs2)cs1)[C@@H](C)O)[C@@H](O[C@@H]1O[C@@H](CO)[C@@H](O)[C@H](O)[C@@H]1O[C@H]1O[C@H](CO)[C@@H](O)[C@H](OC(N)=O)[C@@H]1O)c1cnc[nH]1,AC50,[1],195 nM (active) and 1.16 µM (active)
same,AC50,[5],86.5 nM (active) and 808 nM (active)
same,AC50,[4],219 nM (active) and 730 nM (active)
O=S(=O)(Cl)Cl,outcome,[1],inactive
same,outcome,[5],inactive
same,outcome,[3],inactive
CCOP(=S)(OCC)SCCl,outcome,[1],inactive
same,outcome,[2],inactive
same,outcome,[3],inactive
same,outcome,[4],inactive
C[C@@H](Cc1ccccc1)N(C)C,outcome,[1],inactive
same,outcome,[2],inactive
same,outcome,[5],inactive
same,outcome,[3],inactive
same,outcome,[4],inactive
O=C1CC[C@@]2(O)[C@H]3Cc4ccc(O)c5c4[C@@]2(CCN3CC2CC2)[C@H]1O5,outcome,[1],inactive
same,outcome,[8],inactive
same,outcome,[4],inactive
N#CC(Cl)(Cl)Cl,outcome,[12],inactive
same,outcome,[8],inactive
same,outcome,[3],inactive
C=C(C)CCl,outcome,[12],inactive
same,outcome,[8],inactive
same,outcome,[5],inactive
same,outcome,[3],inactive
C=CCBr,outcome,[12],inactive
same,outcome,[8],inactive
same,outcome,[5],inactive
